Laboratory results: PubChem BioAssay (NCATS)
Inconclusive results are not listed. Calls of active or inactive are those of the source. The call rests on the fitted dose curve; in most records, active means well fitted inhibition curve with a large enough effect; inconclusive means small, poorly fitted or top-dose-only effect; inactive means flat fitted curve, though single readings scatter.

test system: NIH3T3; assay: Cytotoxic Profiling of Annotated Libraries Using Quantitative High-Throughput Screening (AID 1296008); details: Five cell lines viability, CellTiter-Glo ATP luminescence, 48-72 h; max response: stronger effect = lower value; further: nearly all actives have a fitted effect of over 60% in size
Method in brief: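 Cytotoxicity was measured as CellTiter-Glo ATP luminescence, read after 10 min at room temperature. Compound treatment of the cells lasted 48 or 72 hr at 37 degrees Celsius in a qHTS format.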
On the % scale 0 is the no-effect control and ±100 the full control effect; potency means the concentration at half of the fitted maximal effect.

Row | Compound | max response | Potency
1 | COC(=O)C(C)C1CCC2(C)C(=O)C=CC(C)(O)C2C1O (stereo not drawn) | 2.97% (inactive) | –
2 | C[C@H]1C(=O)N2c3ccccc3[C@@]3(O)C[C@@H]4C(=O)N[C@](C)(c5nc6ccccc6c(=O)n54)N1[C@@H]23 | -0.721% (inactive) | –
3 | C=CC1(C)CC(OC(=O)/C(C)=C\COC(C)=O)C(C(=C)C(=O)O)C(O)C1C(=C)CO (stereo not drawn) | -3.05% (inactive) | –
4 | CC1(C)CC[C@]2(C(=O)O)[C@H](O)C[C@]3(C)C(=CCC4[C@@]5(C)CC[C@H](O[C@@H]6O[C@H](CO[C@@H]7OC[C@H](O)[C@H](O)[C@H]7O[C@@H]7OC[C@@H](O)[C@H](O)[C@H]7O)[C@@H](O)[C@H](O)[C@H]6O[C@@H]6O[C@H](CO)[C@@H](O)[C@H](O)[C@H]6O)C(C)(C)C5CC[C@]43C)[C@@H]2C1 (stereo partly drawn) | -6.3% (inactive) | –
5 | COc1c/c(=C2\C=c3ccccc3=N2)[nH]/c1=C\c1[nH]c(C)cc1C | – | 6.51 µM (active)
6 | CC(=O)O[C@@H]1c2c3c(cc(O)c2C(=O)O[C@@H]1C)O[C@@]1(C)[C@@H](O)C[C@H]2C(C)(C)C(=O)C=C[C@]2(C)[C@@H]1C3 | -3.36% (inactive) | –
7 | Cc1cccc2c1NC(=O)C2(c1ccc(O)cc1)c1ccc(O)cc1 | -15.5% (inactive) | –
8 | CC(O)CCC1C(CO[C@@H]2O[C@H](CO)[C@@H](O)[C@H](O)[C@H]2O)CC(O)CC1(C)C (stereo partly drawn) | -8.75% (inactive) | –
9 | Cc1nc(C)c(-c2ccc(C3CCC(CC(=O)O)CC3)cc2)nc1C(N)=O (stereo not drawn) | 2.81% (inactive) | –
10 | CCCCNc1ncc2c(-c3ccc(CN4CCN(C)CC4)cc3)cn(C3CCC(O)CC3)c2n1 (stereo not drawn) | – | 1.3 µM (active)
11 | Cc1cc(C)nc(NS(=O)(=O)c2ccc(NC(=S)NC(=O)COc3ccc(Br)cc3Cl)cc2)n1 | -1.58% (inactive) | –
12 | CC1(C)CCC2(C(=O)OC3OC(CO)C(O)C(O)C3O)CCC3(C)C(=CCC4C5(C)CCC(O)C(C)(C(=O)O)C5CCC43C)C2C1O (stereo not drawn) | 0.934% (inactive) | –
13 | CCCCNc1ncc2c(-c3ccc(F)cc3)nn(CC3CCC(N)CC3)c2n1 (stereo not drawn) | – | 6.32 µM (active)
14 | N=c1nc2n(cc1F)C1OC(CO)C(O)C1O2 (stereo not drawn) | – | 2.06 µM (active)
15 | CC1(C)CC2=C3C=CC4C5(C)CCC(O)C(C)(C)C5CCC4(C)C3(C)CCC2(C)C(O)C1 (stereo not drawn) | -2.26% (inactive) | –
16 | CSc1ccc(C(=O)N[C@@H]2CCCC[C@@H]2NC(=O)CNC(=O)c2cc(C(F)(F)F)ccc2NC(=O)NC(C)C)cc1 | 0.151% (inactive) | –
17 | N[C@H]1Cc2ccccc2N(O)C1=O | -9.2% (inactive) | –
18 | CC(NC(=O)CCc1nc2ccccc2c(=O)[nH]1)c1ccccc1 (stereo not drawn) | 2.87% (inactive) | –
19 | COc1ccc([C@@]2(O)c3c(ccc4c3OC(C)(CCC=C(C)C)C=C4)NC(=O)[C@@H]2OC)cc1 (stereo partly drawn) | -14.3% (inactive) | –

Row | Compound | max response | Potency
20 | C=C(C)C1Cc2cc(C(=O)OC3OC(CO)C(O)C(O)C3O)ccc2O1 (stereo not drawn) | -5.26% (inactive) | –
21 | CC1OC(OC2C(C)OC(OC3C(OC(=O)C45CCC(C)(C)CC4C4=CCC6C7(C)CCC(OC8OC(C(=O)O)C(O)C(O)C8OC8OC(CO)C(O)C(OC9OC(C)C(O)C(O)C9O)C8O)C(C)(CO)C7CCC6(C)C4(C)CC5)OC(CO)C(O)C3O)C(O)C2O)C(O)C(O)C1O (stereo not drawn) | -18.1% (inactive) | –
22 | C=C[C@]1(C)C[C@H](O)[C@@H]2[C@H](OC(=O)[C@@H]2C)C1/C(C)=C/O[C@@H]1O[C@H](CO)[C@@H](O)[C@H](O)[C@H]1O (stereo partly drawn) | -22.7% (inactive) | –
23 | CC(=O)O[C@H]1[C@H](O[C@H]2[C@@H]3C=CO[C@@H](O[C@@H]4O[C@H](CO)[C@@H](O)[C@H](O)[C@H]4O)[C@@H]3[C@@]3(CO)O[C@@H]23)O[C@@H](C)[C@H](OC(=O)/C=C/c2ccccc2)[C@H]1OC(=O)/C=C/c1ccccc1 | 0.432% (inactive) | –
24 | Cc1[nH]c2ccccc2c1C1=C(NCCc2ccc(F)cc2)C(=O)N(C)C1=O | – | 14.6 µM (active)
25 | O=C(Nc1ccccc1)N1CCN(Cc2ccc3ccccc3n2)CC1 | 1.66% (inactive) | –
26 | C=C(C(=O)O)C1CC(O)C2(C)CCCC(=C)C2C1 (stereo not drawn) | 2.65% (inactive) | –
27 | CC1(O)CC(O)C2(O)C=COC(O[C@@H]3O[C@H](CO)[C@@H](O)[C@H](O)[C@H]3O)C12 (stereo partly drawn) | -15.6% (inactive) | –
28 | COC1C(CO)OC(n2cnc3c(=O)[nH]cnc32)C1O (stereo not drawn) | -5.01% (inactive) | –
29 | C=C1C(=O)OC2CC3(C)C(CC12)C(C)=CC(O)C3OC(C)=O (stereo not drawn) | -1.8% (inactive) | –
30 | Cc1cc(Cl)ccc1COc1ccnn1-c1cc(C(=O)O)ccn1 | 0.276% (inactive) | –
31 | CC(=O)OC1CC2(C)C3=CCC4(C)C5C(O)C(O)C(C(C)C)C5(C)CCC4(C)C3CCC2C(C)(C)C1OC1OC(CO)C(O)C(O)C1O (stereo not drawn) | 4.87% (inactive) | –
32 | CC1=CC(=O)CC(C)(CO)C1(O)/C=C/C(C)O[C@@H]1O[C@H](CO)[C@@H](O)[C@H](O)[C@H]1O (stereo partly drawn) | -3.42% (inactive) | –
33 | COc1cccc2cc3c(c(O[C@@H]4O[C@H](CO[C@@H]5O[C@H](CO)[C@@H](O)[C@H](O)[C@H]5O)[C@@H](O)[C@H](O)[C@H]4O)c12)C(C)OC3=O (stereo partly drawn) | 0.0764% (inactive) | –
34 | Nc1ncnc2c1ncn2CCNCCCCCO | -0.352% (inactive) | –
35 | CCCn1c(=O)c2[nH]c(-c3ccc(OCC(=O)O)cc3)nc2n(CCC)c1=O | -3.27% (inactive) | –
36 | C/C1=C\[C@H]2OC(=O)[C@@H](C)[C@@H]2CC/C(C(=O)O)=C/CC1 | -2.73% (inactive) | –
37 | C=CC(C)(O)CC/C=C(\C)C(=O)OC1C(O)C(CO)OC(OC(=O)C23CCC(C)(C)CC2C2=CCC4C5(C)CCC(OC6OC(COC7OCC(OC(C)=O)C(O)C7OC7OC(COC(C)=O)C(O)C(O)C7O)C(O)C(O)C6O)C(C)(C)C5CCC4(C)C2(C)C(O)C3O)C1OC1OCC(OC2OCC(O)C(OC3OCC(O)C(O)C3O)C2O)C(O)C1O (stereo not drawn) | -2.07% (inactive) | –
38 | Cc1ccc(F)cc1C(=O)Nc1ccc(C(=O)N2Cc3cccn3Cc3ccccc32)c(Cl)c1 | -21.1% (inactive) | –
